# The list is not random: actives were taken first. Their share in the collection is about 4.6%.
# PfHsp90 yeast 2 = reduces growth (ATP signal) of yeast expressing P. falciparum Hsp90 | S. cerevisiae expressing PfHsp90, BacTiter-Glo ATP, 48 h; yeast lacking PDR1 and PDR3 efflux regulators | inhibition, % at 9.4 µM | 0.32% of 310,000 active;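 active means every replicate shows inhibition above about 80%, whatever the replicate mean, limit read from the data; inconclusive means mean inhibition reaches the set limit but some replicate falls short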;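 further: 0% = DMSO neutral controls and 100% = 20 µM radicicol positive controls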
# tim10-1 inh = inhibits growth of tim10-1 mutant yeast; inhibition, % at 20 µM; 2.2% of 330,000 active; S. cerevisiae tim10-1 ts strain growth, BacTiter-Glo, 24 h;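 active means inhibition of at least 40%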;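 further: mutant grown at 25 °C; 0% = DMSO wells with yeast and 100% = wells holding no yeast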
# NALP3 yeast inh = NALP3 inhibition in yeast. Yeast reconstituted NLRP3/ASC/caspase-1, beta-gal luminescence, 24 h. inhibition, % at 10 µM. 0.39% of 330,000 active;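 active means inhibition of 50% or more; inactive means inhibition below 50%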;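 further: plate controls were induced DMSO wells for no effect and uninduced yeast grown without galactose for full effect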
# tim23-1 inh = tim23-1 yeast growth inhibition; AID 463212; inhibition, % at 20 µM; S. cerevisiae tim23-1 growth, BacTiter-Glo luminescence, 24 h; 1.3% of 330,000 active;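 active means growth inhibition of the mutant yeast at or above 50%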;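 further: temperature-sensitive mutant grown at 25 °C; plate controls were DMSO-treated mutant yeast for no effect and medium wells lacking yeast for full effect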
# TIM10 inh = growth inhibitors of TIM10 yeast strain; 1.4% of 330,000 active; S. cerevisiae TIM10 strain growth, BacTiter-Glo luminescence, 24 h; AID 463195; inhibition, % at 10 µM;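 active means inhibition of 40% or more at the single tested concentration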;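 further: wild-type TIM10 isogenic control strain grown at permissive 25 °C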
# SKKanGAS inh = inhibitors of SKKanGAS S. pyogenes growth in kanamycin (SK-promoter or general growth effect); inhibition, % at 7.5 µM; BacTiter-Glo, 6 h; AID 1662; 1.3% of 300,000 active;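 active means mean replicate score, as percent of positive control median, at least 50; inconclusive means mean below 50 but one replicate at or above 50; inactive means mean and every replicate below 50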;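 further: strain carries kanamycin resistance gene driven by streptokinase promoter and grows in 40 µg/ml kanamycin; loss of luminescence reflects streptokinase promoter inhibition or plain growth inhibition; 0% = median of DMSO wells and 100% = positive control at its reference dose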
# * marks the source's active call; other numbers are inactive results; u = inconclusive; x = no result given.
SMILES,PfHsp90 yeast 2,tim10-1 inh,NALP3 yeast inh,tim23-1 inh,TIM10 inh,SKKanGAS inh
COc1ccc(NC(=O)c2cccc(OC(F)F)c2)cc1Cl,-2,37,1,39,38,-8
CCOc1ccc(S(=O)(=O)N2CCCC(C(=O)N3CCN(CC)CC3)C2)cc1Cl (centres undefined),7,8,9,-1,-11,1
Cc1nc(N2CCC(C)CC2)c2c(C)c(C(=O)Nc3ccccc3C(F)(F)F)sc2n1,6,3,18,24,-1,58*
OC(c1ccc(OCc2ccccc2)cc1)c1nnc(-c2ccccc2)o1 (centres undefined),-34,18,16,15,12,57*
COc1cc(CC(NC(C)=O)C(=O)NC2CCN(C(=O)Nc3ccc(C)cc3)CC2)cc(OC)c1 (centres undefined),-16,8,5,-1,1,6
O=c1ccc(/C=C/c2ccccc2)nn1Cc1ccc(F)cc1,-33,-11,5,-18,-32,3
C[C@@]12C(=O)Nc3cc(Cl)ccc3C(=O)N1[C@H]1c3ccccc3OC[C@@H]1[C@@H]2c1ccccc1,7,23,16,34,7,x
CCCCC(=O)NC(c1ccco1)c1cc(Cl)c2cccnc2c1O (centres undefined),105*,33,3,43,-33,52*
CCOc1ccc(S(=O)(=O)N2CCOCC2)cc1NC(=O)CN1C(=O)NC2(CCCCC2)C1=O,5,-1,3,-9,5,x
CC1CN(c2nc3ccccc3nc2SCC(=O)Nc2ccc(F)cc2)CC(C)O1 (centres undefined),-38,-6,10,17,-21,13
CC1(C)COCN1S(=O)(=O)c1ccc(C(=O)Nc2nnc(-c3ccc(Cl)s3)o2)cc1,x,34,-5,28,17,101*
N#C/C(=C\c1ccc(Sc2ccccc2)o1)c1nc2ccccc2[nH]1,7,13,9,13,8,7
Cc1noc(C)c1COc1ccc(C(=O)Nc2nnc(CC(C)C)s2)cc1,-23,10,-12,0,6,x
Oc1ccc(C[C@H]2CNC(=S)N2CC2CCCN2C[C@H](Cc2ccc(O)cc2)N2C[C@H](Cc3ccccc3)N(CCc3ccccc3)C2=S)cc1 (some centres undefined),13,x,x,x,x,x
O=C(CN1c2ccccc2Sc2ccccc21)NNC(=S)Nc1ccc(Cl)cc1,-14,38,23,21,31,89*
CC(=O)[C@@]1(O)C(C)CC2C3C=C(C)C4=Cc5c(cnn5-c5ccccc5)C[C@]4(C)C3C(O)C[C@@]21C (some centres undefined),-6,x,x,x,x,64*
COc1cccc(N2C(=O)C3NN=C(C(=O)CN4C(=O)c5ccccc5C4=O)C3C2=O)c1 (centres undefined),x,-3,3,-4,6,52*
COCn1ccnc1C(O)(c1ccc(OC)cc1)c1ccc(OC)cc1,-3,3,1,19,3,-2
CCOc1ccc(C(=O)Nc2nnc(C3=COCCO3)o2)cc1,x,-1,-1,5,-4,72*
Clc1ccc(CNCc2cccs2)c(Cl)c1,-8,10,-14,-1,-14,0
Oc1ccccc1-c1nc2c3ccccc3c3ccccc3c2[nH]1,33,x,x,x,x,86*
Cc1nn(C(=O)c2cccnc2)c(C)c1Sc1ccc(Br)cc1,11,-2,27,23,19,63*
COc1ccccc1NC(=O)Nc1nc(CC(=O)Nc2cccc(F)c2)cs1,3,2,15,-5,-12,33
CCC1CCCCN1C(=S)NC(=O)c1cccc([N+](=O)[O-])c1 (centres undefined),-5,35,17,31,30,53*
CCc1c(O)nc(SCC(=O)Nc2nc3ccccc3s2)n(C2CCCCC2)c1=O,32,28,9,37,5,u
SMILES,PfHsp90 yeast 2,tim10-1 inh,NALP3 yeast inh,tim23-1 inh,TIM10 inh,SKKanGAS inh
S=c1[nH]nc(COc2ccccc2)n1/N=C/c1ccc(Br)cc1,-4,33,24,17,9,9
COc1ccc(CCN(C)C(=S)Nc2ccc(SC(F)F)cc2)cc1OC,-13,7,10,12,10,9
NNC(=O)CSc1c(-c2ccccc2)c2cc(Cl)ccc2[nH]c1=O,3,16,20,16,1,1
COc1ccc(NC(=O)CS(=O)(=O)Cc2ccccc2)c([N+](=O)[O-])c1,-2,6,20,-11,-1,-4
Cc1cc(/C=N/n2cnnc2)c(C)n1-c1ccc(OCc2ccc(Cl)cc2)cc1,-11,17,27,17,21,62*
COc1ccc(OC)c(S(=O)(=O)NCC(c2cccs2)N2CCc3ccccc3C2)c1 (centres undefined),x,31,22,24,18,18
O=C(/C=C/c1ccccc1Cl)c1ccccc(=O)c1O,96*,x,x,x,x,90*
Cc1cc(C)c(C#N)c(SCc2ccc(F)cc2)n1,-14,15,19,12,20,23
O=C(OCC(=O)N1CCN(C(=O)c2ccco2)CC1)c1cc(-c2cccc(Br)c2)nc2ccccc12,100*,17,30,37,29,53*
COc1ccc(-c2c(C)n([O-])c3c([n+]2=O)CCCC3)cc1OC,x,19,-11,12,-15,2
O=C(Nc1cccc(Cl)c1)Nc1csc([N+](=O)[O-])c1,37,1,47,32,18,51*
CC(/C=C/c1ccccc1)=N/NC(=O)c1cccc(Br)c1,-13,17,-4,-3,20,87*
O=C1CC(c2ccccc2)=NN1c1nc(-c2ccccc2)cs1,92*,-34,10,29,-6,u
O=C(NCc1cccnc1)Nc1cc(Cl)cc(Cl)c1,-9,-17,3,-14,-4,54*
CC(=O)Nc1ccc(-c2cc(NC(C)=O)n(-c3ccccc3)n2)cc1,-1,-18,2,-12,-4,0
COc1ccc(-c2cc(C(F)(F)F)nc(NCc3cccs3)n2)cc1,-3,-37,15,-4,-11,74*
COc1ccc(CC2(CO)CCN(S(=O)(=O)c3sccc3C)CC2)cc1,4,11,27,18,14,-9
O=[N+]([O-])CC1(n2nc3ccccc3n2)CCCCC1,8,11,9,3,6,0
Cn1nnc(-c2ccc(OCc3ccccc3F)cc2)n1,4,12,33,19,-6,53*
CCc1ccc2[nH]c(O)c(N=Nc3nc(-c4ccccc4)cs3)c2c1,3,35,22,22,11,53*
